Drawing on PubChem BioAssay AID624088 (Broad Institute, 2012), this text covers outcome for 20 compounds.

Structures are written as SMILES. Active and inactive are the calls of the source.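 Rule for the calls: active = fitted potency no more than ten times the top tested concentration; inactive = fitted potency more than ten times the top tested concentration.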

The experiment is described as follows: beta-catenin nuclear translocation by GSK3b inhibition, dose response, orthogonal assay for GSK3b inhibitor project, cell-based, U2-OS, PathHunter, beta-gal complementation, dry powder (AID 624088). The conditions noted are these: beta-gal luminescence, 6 h; series mostly up to 26 µM.
As for `COc1ccccc1C1C2=C(CC3(CCCCC3)CC2=O)Nc2n[nH]c(C)c21` (stereo not given), the outcome was inactive.

As for `COc1ccccc1-c1c2c(nc3n[nH]c(C)c13)CCC2=O`, the compound was called inactive.

As to `Cc1[nH]nc2c1C(C)C1=C(CC(C)(C)CC1=O)N2` (stereo not given), the call was inactive.

On to `Cc1[nH]nc2c1C(C1CCCCC1)C1=C(CC(C)(C)CC1=O)N2` (stereo not given), for which the compound was called inactive.

For `COc1ccc(-c2nn(-c3ccccc3)cc2CO)cc1`, the compound was called inactive.

In the case of `COc1ccccc1C1C(C(C)=O)=C(C)Nc2n[nH]c(C)c21` (stereo not given), the compound was called inactive.

Regarding `COc1ccc(-c2nn(-c3ccccc3)cc2C(=O)O)cc1`, the outcome was inactive.

As for `COc1ccccc1C1C2=C(CCCC2=O)Nc2n[nH]c(C)c21` (stereo not given), the result was inactive.

As to `Cc1[nH]nc2c1C(c1ccc(C(F)(F)F)cc1)C1=C(CC(C)(C)CC1=O)N2` (stereo not given), the outcome was inactive.

As for `COc1ccccc1C1C2=C(CC(C)(C)CC2=O)Nc2onc(C)c21` (stereo not given), the result was inactive.

As for `Cc1ccccc1C1C2=C(CC(C)(C)CC2=O)Nc2n[nH]c(C)c21` (stereo not given), the result was inactive.

Take `Cc1[nH]nc2c1[C@H](c1ccccc1C(F)(F)F)C1=C(CC(C)(C)CC1=O)N2`: the outcome was inactive.

Turning to `Cc1[nH]nc2nc3c(cc12)C(=O)CC(C)(C)C3`, the compound was called inactive.

With `COc1ccccc1C1C2=C(CC(C)(C)CC2=O)Nc2n[nH]c(-c3ccccc3)c21` (stereo not given), the outcome was inactive.

Regarding `COc1ccccc1C1C2=C(CCC(C)(C)C2=O)Nc2n[nH]c(C)c21` (stereo not given), the call was inactive.

`COc1ccccc1[C@@H]1C2=C(CC(C)(C)CC2=O)Nc2n[nH]c(C)c21`: the call was inactive.

With `COc1ccccc1[C@H]1C2=C(CC(C)(C)CC2=O)Nc2n[nH]c(C(F)(F)F)c21`, the compound was classed as inactive.

With `COc1ccccc1C1C2=C(CC(C)(C)CC2=O)Nc2ccccc21` (stereo not given), the compound was called inactive.

Regarding `O/N=C/c1cn(-c2ccccc2)nc1-c1ccc(Cl)cc1`, the outcome was inactive.

With `Cc1[nH]nc2c1C(C1CC1)C1=C(CC(C)(C)CC1=O)N2` (stereo not given), the compound was called inactive.
